SW480 rereplic = DNA re-replication induction in SW480 cells | SW480 DNA re-replication, Hoechst DNA content imaging, 48 h | Potency, µM (titrated, usually from 46.1 µM), for inactives: at the top dose re-replication activation, usual class: activators | 1.8% of 340,000 active; further: % of control where 0% means no effect; nearly all actives have a fitted effect of over 55% in size
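Treated cells incubate 48 hr (37 C, 5% CO2), are stained 40 min with Hoechst, and nuclear fluorescence is enumerated; a rise in nuclei with high DNA signal marks re-replication.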
HT1080 IDH1KD tx = toxicity to HT-1080 IDH1 knockdown cells (counter line); HT-1080 IDH1 knockdown viability, ATP luminescence, 48 h; Potency, µM (series often up to 46.1 µM), for the others: top-dose activity, negative = toxicity, usual class: cytotoxic; 2% of 360,000 active; AID 686971;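 further: 0% = DMSO wells and -100% = cell-free medium wells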
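Using the IDH1-knockdown HT-1080 line run in the same batch and compound series as the NT line, viability after 48 h at 37 °C was determined by CellTiter-Glo luminescence and expressed as % activity.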
KB-3-1 cytotox = kills parental KB-3-1 adenocarcinoma cells | KB-3-1 viability, CellTiter-Glo ATP luminescence, 72 h | Potency, µM (series often up to 46.1 µM), usual class: cytotoxic | 1.4% of 400,000 active | AID 1347075; further: on the % scale 0 is the no-effect control and ±100 the full control effect; nearly all actives have a fitted effect of over 60% in size
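Parental KB-3-1 viability, qHTS format: 72 h compound exposure, 37 °C; CellTiter-Glo; media-only wells and DMSO plates as controls; concentration-effect fits on corrected data.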
HT1080NT lethal = kills 2HG-producing HT-1080-NT fibrosarcoma cells; 1.6% of 360,000 active; HT-1080-NT fibrosarcoma viability, CellTiter-Glo ATP luminescence, 48 h; Potency, µM (top dose mostly 46.1 µM), inactives show top-dose activity, negative = less viability, actives largely listed as cytotoxic;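 further: NT is the 2HG producing partner of a matched IDH1 knockdown line; 0% = DMSO-treated cells and -100% = media-only wells without cells; nearly all actives have a fitted effect of over 55% in size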
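Viability of the 2HG-overproducing fibrosarcoma line after 48 hours of compound exposure at 37 degrees C was determined by luminescence with CellTiter-Glo, and concentration-effect curves were then fitted and categorized.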
MCF10A rereplic = inducers of DNA re-replication in MCF 10A breast cells | MCF 10A DNA re-replication, Hoechst nuclear intensity, 48 h | Potency, µM (highest dose often 46.1 µM), without a hit: top-dose activity, positive = re-replication, actives largely listed as activators | 2.9% of 350,000 active | AID 624296; further: % of control where 0% means no effect; nearly all actives have a fitted effect of over 50% in size
KB-V1 cytotox = KB-V1 MDR subline cytotoxicity; KB-V1 MDR cells viability, CellTiter-Glo, 72 h; Potency, µM (titrated, usually from 46.1 µM), usual class: cytotoxic; 3.4% of 400,000 active; AID 1347076; further: on the % scale 0 is the no-effect control and ±100 the full control effect; nearly all actives have a fitted effect of over 60% in size
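Readout: CellTiter-Glo luminescence, 10 min after addition. Cells: KB-V1 MDR subline, 72 h at 37 degrees C with compound. Analysis: corrected, normalized data fitted to concentration-effect curves.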
* = called active by the depositor; i = inactive; ? = inconclusive; . = no result given. An excerpt weighted towards active compounds, which were near 7.9% of everything screened. The call rests on the fitted dose curve; in most records, active means well fitted curve in the direction sought with a large enough effect; inconclusive means small, poorly fitted or top-dose-only effect, or another doubt; inactive means no such curve, though single readings can be large; an effect the other way counts as inactive or inconclusive. Potency means the concentration at half of the fitted maximal effect.

SMILES	SW480 rereplic	HT1080 IDH1KD tx	KB-3-1 cytotox	HT1080NT lethal	MCF10A rereplic	KB-V1 cytotox
Cc1cc(C)c(Nc2nc3ccccc3n3c(C)nnc23)c(C)c1	.	.	i	.	.	i
CCn1c(C)nc2cc(C(=O)N/N=C/c3cccc(OC)c3O)ccc21	1.64µM*	?	i	-28.1%	?	?
CC(C)(C)c1ccc(C2CC2C(=O)N/N=C\c2cc3ccccc3nc2Cl)cc1 (stereo not given)	-6.7%	4.3%	i	9.2%	10.7%	10.3µM*
CCCCCCCCCCCCCCCC[N+](C)(C)CCl	20.6µM*	-29.9%	?	-10.7%	24.7%	i
CCOC(=O)COc1ccc2nsnc2c1Cl	10.6%	-6.5%	i	-4.3%	17.6%	i
Cc1ccc(C)c(NS(=O)(=O)c2ccc3c(c2)n(C)c(=O)n3C)c1	.	.	i	.	.	i
O=C1C=C(c2ccc3ncccc3c2)C[C@@H](c2ccc3c(c2)OCO3)C1	20.6µM*	8.2µM*	?	10.3µM*	?	?
COc1ccc(/C=C/c2cnccn2)cc1OC	.	.	?	.	.	i
O=C(CSc1nc2ccccc2[nH]1)N1c2ccccc2Sc2ccccc21	9.0%	-0.2%	i	0.2%	-2.0%	11.6µM*
O=C1C(Cl)=C(NC(=O)c2ccccc2)C(=O)C(Cl)=C1NC(=O)c1ccccc1	?	8.2µM*	?	10.3µM*	27.1%	?
CC(C)C(=O)N1CCN(c2ccccc2NC(=O)COc2ccccc2)CC1	3.0%	3.5%	i	-7.8%	9.5%	?
c1ccc(Cn2c(CNc3nc4ccccc4n3CCN3CCCCC3)nc3ccccc32)cc1	?	23.1µM*	i	20.6µM*	?	?
NC(=O)c1cccc(-c2ccnc3c2CC(C(=O)NCC2CC2)O3)c1 (stereo not given)	.	26.6%	i	3.1%	.	i
COc1ccc(Cn2nnnc2CN(Cc2cc3ccc(C)cc3[nH]c2=O)C2CCCC2)cc1	-0.8%	?	i	?	11.5%	?
CCOc1ccc(NC(=O)COC(=O)c2ccccc2OCC(=O)N(C)C)cc1	.	.	?	.	.	i
CC(C)(C)c1nc(SCC(=O)Nc2nc3c(s2)CCCC3)c2ccccc2n1	-5.6%	1.41µM*	i	?	2.0%	?
CCOc1ccc(-c2nc(SCC(=O)Nc3cc(F)ccc3F)n3[nH]c(=O)cc3n2)cc1	.	.	i	.	.	?
CCn1c(C)nc2cc(C(=O)N/N=C/c3ccc(O)c(O)c3O)ccc21	-2.4%	-12.6%	i	-13.3%	23.9%	i
CC(C)COc1nc2ccccc2nc1C(C#N)C(=O)NC1CCCCC1 (stereo not given)	1.7%	8.5%	i	10.3%	5.8µM*	i
CCOc1ccc(CCNC(=O)c2c(C)oc3ncn(CC(C)C)c(=O)c23)cc1OCC	.	.	i	.	.	i
Cc1cccc(CN(C)CCc2ccccn2)c1	-13.8%	3.1%	i	16.9%	1.9%	i
O=C(Nc1cc(C(F)(F)F)ccc1Cl)c1noc2c1CCCCC2	.	.	i	.	.	i
Cc1ccsc1/C=C1\SC(N2CC(C)OC(C)C2)=NC1=O (stereo not given)	1.6%	-0.8%	?	-1.0%	-37.9%	18.4µM*
CCC(=O)N1c2ccccc2CC1C(=O)NCCc1ccc(OC)c(OC)c1 (stereo not given)	.	.	i	.	.	i
COc1cc(C(=O)N2CCCCC2c2cc(C(=O)NC(C)C)no2)cc(OC)c1C (stereo not given)	.	16.8%	i	?	.	i
CCOC(=O)c1c(-c2ccccc2)csc1NC(=O)c1cc(-c2ccc(F)cc2)on1	.	.	i	.	.	i
CC(=O)Nc1ccc(/C=C/c2ccccn2)cc1	.	.	?	.	.	i
Cc1nn(C)c2c1NC(=O)CS2	.	-9.7%	i	-7.0%	.	i
